# According to PubChem BioAssay (NCATS):
# Inconclusive results are not listed. Where a call stands in place of a potency, no number is given. Activity calls are given as the source filed them. Unless noted, the call rests on the fitted dose curve; in most records, active means well fitted curve in the direction sought with a large enough effect; inconclusive means small, poorly fitted or top-dose-only effect, or another doubt; inactive means no such curve, though single readings can be large; an effect the other way counts as inactive or inconclusive.
# Columns and labels:
# [1] = qHTS assay for measurement of the activity of small molecule inhibitors on Zika virus induced Caspase-3 activity in human iPSC derived neural progenitor cells (hNPCs) (AID 1224857); further: nearly all actives have a fitted effect of over 65% in size
# Method in brief: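 Zika virus (2 FFU/cell) infection of human iPSC-derived NPCs, 6 h, following 1 h compound preincubation. Read-out: Caspase-Glo 3/7 luminescence.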
# [2] = qHTS assay for measurement of the activity of small molecule inhibitors on Zika virus induced Caspase-3 activity in human astrocytoma cells (AID 1224859)
# Method in brief: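 Caspase activation in ZIKV-infected SNB-19 cells (2 FFU/cell, 6 h) measured by Caspase-Glo 3/7 luminescence after 30 min RT; compound pre-incubated 1 h; normalised to uninfected and infected controls.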
# [3] = qHTS assay to identify small molecule inhibitors of chordoma cells - UCH-1 (AID 1259355); further: nearly all actives have a fitted effect of over 55% in size; further: potency means the concentration at half of the fitted maximal effect
# Method in brief: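 Seed 800 cells per well; incubate overnight at 37 C, 5% CO2. Add test compounds (15 concentrations), then the auranofin–topoisomerase-agent combination. Incubate 48hr, add CellTiter-Glo, wait 30min, read luminescence.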
# [4] = P-glycoprotein substrates identified in KB-8-5-11 adenocarcinoma cell line, qHTS therapeutic library screen (AID 1346987); further: nearly all actives have a fitted effect of over 65% in size; further: potency means the concentration at half of the fitted maximal effect
# Method in brief: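 KB-8-5-11, a colchicine-selected P-gp-overexpressing KB-3-1 subline, was grown without colchicine for the assay. Cells were seeded at 500 cells/well, dosed in concentration-response and incubated 72 h at 37 degree C, 5% CO2. Viability was read by CellTiter-Glo luminescence.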
# [5] = Natriuretic polypeptide receptor (hNpr1) antagonism - Pilot counterscreen GloSensor control cell line (AID 1347045; calls by dose curve)
# Method in brief: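 HEK293 cGMP GloSensor cells preloaded 2 h with 2% GloSensor reagent, then compound 30 min before baseline luminescence read. Stimulated with 50 uM sodium nitroprusside, 20 min at room temperature, then read again; counterscreen for Npr1 antagonism.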
# [6] = target: Atrial natriuretic peptide receptor 1 (Homo sapiens) (UniProt P16066); test: Natriuretic polypeptide receptor (hNpr1) antagonism - Pilot screen (AID 1347049; calls by dose curve;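 further: agonist-evoked cGMP luminescence read 20 min after hNppA addition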)
# Chain of Atrial natriuretic peptide receptor 1 (Homo sapiens) (P16066 whole entry, looked up): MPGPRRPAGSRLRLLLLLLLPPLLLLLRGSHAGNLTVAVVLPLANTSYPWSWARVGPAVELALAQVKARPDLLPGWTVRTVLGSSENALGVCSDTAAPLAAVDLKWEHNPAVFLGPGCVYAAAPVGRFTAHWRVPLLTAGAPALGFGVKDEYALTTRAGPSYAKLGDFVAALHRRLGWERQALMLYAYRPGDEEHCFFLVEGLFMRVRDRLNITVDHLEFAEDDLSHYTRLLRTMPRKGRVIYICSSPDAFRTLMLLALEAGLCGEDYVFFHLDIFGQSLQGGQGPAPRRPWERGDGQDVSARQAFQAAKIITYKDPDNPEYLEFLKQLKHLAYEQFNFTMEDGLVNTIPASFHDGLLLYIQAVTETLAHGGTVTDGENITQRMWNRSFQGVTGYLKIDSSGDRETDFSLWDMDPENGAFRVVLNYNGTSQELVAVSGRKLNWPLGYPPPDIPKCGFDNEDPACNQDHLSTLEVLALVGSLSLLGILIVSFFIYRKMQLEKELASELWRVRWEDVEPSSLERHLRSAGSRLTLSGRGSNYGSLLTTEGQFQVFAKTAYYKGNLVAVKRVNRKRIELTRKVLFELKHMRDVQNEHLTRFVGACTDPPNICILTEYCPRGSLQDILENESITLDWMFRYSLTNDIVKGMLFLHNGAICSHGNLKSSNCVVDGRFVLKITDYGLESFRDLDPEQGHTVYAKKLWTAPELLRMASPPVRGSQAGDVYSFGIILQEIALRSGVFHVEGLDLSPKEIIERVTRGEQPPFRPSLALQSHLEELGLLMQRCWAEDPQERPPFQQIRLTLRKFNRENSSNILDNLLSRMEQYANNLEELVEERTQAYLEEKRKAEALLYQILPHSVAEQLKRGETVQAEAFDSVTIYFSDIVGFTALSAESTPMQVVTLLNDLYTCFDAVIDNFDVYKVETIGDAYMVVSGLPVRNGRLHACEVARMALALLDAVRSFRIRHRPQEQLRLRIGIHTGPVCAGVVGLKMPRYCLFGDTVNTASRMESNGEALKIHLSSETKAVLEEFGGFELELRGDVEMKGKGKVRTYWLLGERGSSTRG
# Method in brief: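 Readout is cGMP-driven firefly luciferase luminescence in HEK293 cells carrying hNpr1 and a PDE5-domain GloSensor, read before and 20 min after 0.1 nM hNppA stimulation. Cells had 2% substrate reagent for 2 h and test compound for 30 min.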
# [7] = target: Atrial natriuretic peptide receptor 2 (Homo sapiens) (UniProt P20594); test: Natriuretic polypeptide receptor (hNpr2) antagonism - Pilot subtype selectivity assay (AID 1347050; calls by dose curve)
# Chain of Atrial natriuretic peptide receptor 2 (Homo sapiens) (P20594 whole entry, looked up): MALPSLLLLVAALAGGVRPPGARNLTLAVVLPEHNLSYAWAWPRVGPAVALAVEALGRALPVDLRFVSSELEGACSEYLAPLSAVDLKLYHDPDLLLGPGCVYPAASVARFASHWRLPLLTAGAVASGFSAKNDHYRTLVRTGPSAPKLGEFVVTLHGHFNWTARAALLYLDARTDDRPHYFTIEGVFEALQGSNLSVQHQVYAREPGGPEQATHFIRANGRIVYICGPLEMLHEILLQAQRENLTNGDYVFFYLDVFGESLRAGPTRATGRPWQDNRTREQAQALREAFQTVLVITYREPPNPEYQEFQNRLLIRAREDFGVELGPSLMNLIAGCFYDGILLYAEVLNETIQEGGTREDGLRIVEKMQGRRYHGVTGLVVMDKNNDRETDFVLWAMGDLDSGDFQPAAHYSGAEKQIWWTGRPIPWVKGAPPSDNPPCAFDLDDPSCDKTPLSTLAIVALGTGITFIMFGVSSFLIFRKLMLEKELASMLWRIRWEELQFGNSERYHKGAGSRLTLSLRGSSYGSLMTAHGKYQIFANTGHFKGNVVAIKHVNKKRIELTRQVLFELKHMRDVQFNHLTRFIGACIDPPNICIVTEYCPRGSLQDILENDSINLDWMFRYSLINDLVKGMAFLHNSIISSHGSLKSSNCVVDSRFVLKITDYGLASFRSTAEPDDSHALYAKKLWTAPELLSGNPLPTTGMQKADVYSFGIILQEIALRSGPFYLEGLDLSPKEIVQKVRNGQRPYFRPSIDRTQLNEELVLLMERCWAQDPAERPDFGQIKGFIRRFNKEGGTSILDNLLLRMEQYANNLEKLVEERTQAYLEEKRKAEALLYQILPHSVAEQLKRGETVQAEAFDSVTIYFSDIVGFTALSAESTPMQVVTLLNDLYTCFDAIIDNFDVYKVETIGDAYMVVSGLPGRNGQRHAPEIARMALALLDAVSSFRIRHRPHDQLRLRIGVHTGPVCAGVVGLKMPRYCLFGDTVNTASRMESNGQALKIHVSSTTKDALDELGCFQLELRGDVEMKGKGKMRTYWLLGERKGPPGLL
# Method in brief: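 Pilot selectivity screen against hNpr2: HEK293 cGMP-sensor cells are treated with LOPAC1280 compounds, then with hNppC peptide at 1 nM final. The cGMP-driven luminescence change over 20 min at room temperature is the read-out.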
# [8] = NS1 protein of Zika virus - qHTS assay to identify small molecule inhibitors in human HEK 293 cells (AID 1347053); further: nearly all actives have a fitted effect of over 55% in size
# Method in brief: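 HEK 293 cells, seeded 20 h at 37 C, were pretreated with compound 1 h, then infected with ZIKV MR766 (MOI = 0.5) for 24 h. NS1 was read by TR-FRET with two anti-NS1 antibodies, normalized to uninfected and infected wells.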
# [9] = qHTS assay to identify small molecule inhibitors of chordoma cells - UCH-2 (AID 1259356)
# [10] = qHTS profiling of the MIPE4 collection as inhibitors of Plasmodium falciparum (3D7) proliferation (AID 743344; call rule not given here); settings: P. falciparum 3D7 in erythrocytes, SYBR Green DNA fluorescence, 72 h; at 28.5 µM (top of the series) unless noted
# Method in brief: (§1)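 Erythrocytes infected with P. falciparum (0.3% parasitemia, 2.5% hematocrit) incubated with compounds 72 h at 37 C, 5% CO2. Lysis with saponin/Triton buffer containing SYBR Green I, overnight at room temperature in the dark; DNA fluorescence (485/535 nm) normalised to 0.29 uM artemisinin and DMSO.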
# [11] = qHTS profiling of the MIPE4 collection as inhibitors of Plasmodium falciparum (DD2) proliferation (AID 743345; call rule not given here); settings: P. falciparum Dd2 in erythrocytes, SYBR Green DNA, 72 h; at 28.5 µM (top of the series) unless noted
# Method in brief: as §1
# [12] = qHTS profiling of the MIPE4 collection as inhibitors of Plasmodium falciparum (DD2) proliferation (Rep 2) (AID 743346; call rule not given here); settings: P. falciparum Dd2 in erythrocytes, SYBR Green DNA, 72 h; at 28.5 µM (top of the series) unless noted
# Method in brief: as §1
# [13] = qHTS profiling of the MIPE4 collection as inhibitors of Plasmodium falciparum (HB3) proliferation (AID 743347; call rule not given here); settings: P. falciparum HB3 in erythrocytes, SYBR Green DNA, 72 h; at 28.5 µM (top of the series) unless noted
# Method in brief: as §1
# [14] = P-glycoprotein substrates identified in KB-3-1 adenocarcinoma cell line, qHTS therapeutic library screen (AID 1346986); settings: KB-3-1 parental cells viability, CellTiter-Glo, 72 h; at 44.5 µM (top of the series); further: nearly all actives have a fitted effect of over 60% in size
# Method in brief: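 Cells seeded 500/well in DMEM/10% FCS; compounds pinned in dose-response; 72 h incubation; CellTiter-Glo added, 5 min, luminescence. KB-8-5-11 run ±tariquidar to test reversal of P-gp resistance.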
compound,measurement,setting,value
N[C@H](CO)C(=O)O,outcome,[1],inactive
same,outcome,[2],inactive
same,Potency,[3],inactive
same,Potency,[4],inactive
same,outcome,[5],inactive
same,outcome,[6],inactive
same,outcome,[7],inactive
same,Potency,[8],inactive
Cc1c(F)c(N2CCNC(C)C2)cc2c1c(=O)c(C(=O)O)cn2C1CC1 (stereo unspecified),outcome,[1],inactive
same,outcome,[2],inactive
same,Potency,[3],inactive
same,Potency,[9],inactive
same,Potency,[8],inactive
NCCc1ccn[nH]1,outcome,[1],inactive
same,outcome,[2],inactive
same,Potency,[3],inactive
same,Potency,[9],inactive
same,Potency,[8],inactive
NC(=O)CC[C@@H]1NC(=O)[C@H](Cc2ccccc2)NC(=O)[C@H](Cc2ccc(O)cc2)NC(=O)CCSSC[C@@H](C(=O)N2CCC[C@H]2C(=O)N[C@@H](CCCN=C(N)N)C(=O)NCC(N)=O)NC(=O)[C@H](CC(N)=O)NC1=O,outcome,[1],inactive
same,outcome,[2],inactive
same,Potency,[3],inactive
same,Potency,[8],inactive
NCCCC[C@H](N[C@@H](CCc1ccccc1)C(=O)O)C(=O)N1CCC[C@H]1C(=O)O,outcome,[1],inactive
same,outcome,[2],inactive
same,Potency,[3],inactive
same,Potency,[8],inactive
O=C(O)c1cc2cc(Cc3cccnc3)ccc2o1,outcome,[1],inactive
same,outcome,[2],inactive
same,Potency,[3],inactive
same,Potency,[4],inactive
same,outcome,[5],inactive
same,outcome,[6],inactive
same,outcome,[7],inactive
same,Potency,[8],inactive
COc1cc(NS(C)(=O)=O)ccc1Nc1c2ccccc2nc2ccccc12,outcome,[1],inactive
same,outcome,[2],inactive
same,Potency,[3],28.2 µM (active)
same,outcome,[6],inactive
same,outcome,[7],inactive
CC1=C(C(=O)OC(C)C)C(c2cccc([N+](=O)[O-])c2)C(C(=O)OC2CN(C(c3ccccc3)c3ccccc3)C2)=C(N)N1 (stereo unspecified),"parasite growth, % of DMSO control",[10],6.8%
same,"parasite growth remaining, % of DMSO control (lower = more inhibition)",[11],7.73%
same,"parasite growth, % of control (lower = inhibition)",[12],24.4%
same,"growth, % of control",[13],9.79%
same,outcome,[1],inactive
same,outcome,[2],inactive
same,Potency,[3],inactive
same,Potency,[9],inactive
Oc1c(Cl)cc(Cl)cc1Sc1cc(Cl)cc(Cl)c1O,outcome,[1],inactive
same,outcome,[2],inactive
same,Potency,[3],inactive
same,Potency,[4],4.61 µM (active)
same,Potency,[8],inactive
CCCOC(C(=O)OC1CCN(C)CC1)(c1ccccc1)c1ccccc1,outcome,[1],inactive
same,outcome,[2],inactive
same,Potency,[3],inactive
same,Potency,[8],inactive
CCN(CC)C(=O)N1CCN(C)CC1,outcome,[1],inactive
same,outcome,[2],inactive
same,Potency,[3],inactive
same,Potency,[8],inactive
O=C1OC(c2ccc(O)cc2)(c2ccc(O)cc2)c2ccccc21,outcome,[1],inactive
same,outcome,[2],inactive
same,Potency,[3],inactive
same,Potency,[9],inactive
same,Potency,[8],inactive
CCOC(=O)COc1ccc2c(C)c(CCN(CC)CC)c(=O)oc2c1Cl,outcome,[1],inactive
same,outcome,[2],inactive
same,Potency,[3],inactive
same,Potency,[4],inactive
same,Potency,[8],inactive
CC(Cc1cccc(C(F)(F)F)c1)NCCOC(=O)c1ccccc1 (stereo unspecified),outcome,[1],inactive
same,outcome,[2],inactive
same,Potency,[3],inactive
same,Potency,[9],inactive
same,Potency,[8],inactive
OC[C@@H](O)[C@@H](O[C@@H]1O[C@H](CO)[C@H](O)[C@H](O)[C@H]1O)[C@H](O)[C@@H](O)CO,outcome,[1],inactive
same,outcome,[2],inactive
same,Potency,[3],inactive
same,Potency,[9],inactive
same,Potency,[8],inactive
CCN(CC)CCOC(=O)C(c1ccccc1)C1CCCCC1 (stereo unspecified),outcome,[1],inactive
same,outcome,[2],inactive
same,Potency,[3],inactive
same,Potency,[4],inactive
same,Potency,[8],inactive
Oc1c(I)cc(Cl)c2cccnc12,outcome,[1],inactive
same,outcome,[2],inactive
same,Potency,[9],inactive
COc1cccc(CCc2ccccc2OCC(CN(C)C)OC(=O)CCC(=O)O)c1 (stereo unspecified),"parasite growth, % of DMSO control",[10],7.32%
same,"parasite growth remaining, % of DMSO control (lower = more inhibition)",[11],11.9%
same,"parasite growth, % of control (lower = inhibition)",[12],21.2%
same,"growth, % of control",[13],5.27%
same,outcome,[1],inactive
same,outcome,[2],inactive
same,Potency,[3],inactive
CC(=O)[C@H]1CC[C@H]2[C@@H]3C[C@H](C)C4=CC(=O)CC[C@]4(C)[C@H]3[C@@H](O)C[C@]12C,outcome,[1],inactive
same,outcome,[2],inactive
same,Potency,[9],inactive
same,Potency,[4],6.99 µM (active)
CC(=O)OCC(=O)[C@@]1(O)[C@H](C)C[C@H]2[C@@H]3CCC4=CC(=O)C=C[C@]4(C)[C@@]3(F)[C@@H](O)C[C@@]21C,outcome,[1],inactive
same,outcome,[2],inactive
same,Potency,[9],inactive
same,outcome,[14],inactive
same,Potency,[4],inactive
CC(=O)Oc1ccc(C(=C2CCCCC2)c2ccc(OC(C)=O)cc2)cc1,outcome,[1],inactive
same,outcome,[2],inactive
same,Potency,[3],inactive
same,Potency,[8],inactive
CNCCC=C1c2ccccc2CCc2ccccc21,outcome,[1],inactive
same,outcome,[2],inactive
same,Potency,[9],inactive
same,Potency,[4],20.6 µM (active)
same,outcome,[6],inactive
same,Potency,[8],inactive
CCCCCCCCCCCCCCCC[N+](C)(C)CCN(Cc1ccc(OC)cc1)c1ncccn1,outcome,[1],inactive
same,outcome,[2],inactive
same,Potency,[9],inactive
same,Potency,[4],inactive
CN(C)CCOc1ccccc1Cc1ccccc1,outcome,[1],inactive
same,outcome,[2],inactive
same,Potency,[9],inactive
same,Potency,[4],inactive
same,Potency,[8],inactive
Cc1cccc(C)c1NC(=O)CN1CCN(CCCC(c2ccc(F)cc2)c2ccc(F)cc2)CC1,"parasite growth, % of DMSO control",[10],13.4%
same,"parasite growth remaining, % of DMSO control (lower = more inhibition)",[11],52.4%
same,"parasite growth, % of control (lower = inhibition)",[12],19.6%
same,"growth, % of control",[13],8.04%
same,outcome,[1],inactive
same,outcome,[2],inactive
same,Potency,[3],inactive
CCCN1CCCC[C@H]1C(=O)Nc1c(C)cccc1C,outcome,[1],inactive
same,outcome,[2],inactive
same,Potency,[9],inactive
same,Potency,[4],inactive
same,Potency,[8],inactive
OCc1ccccc1O,outcome,[1],inactive
same,outcome,[2],inactive
same,Potency,[9],inactive
same,Potency,[4],inactive
same,Potency,[8],inactive
Oc1ccc(O)cc1,outcome,[1],inactive
same,outcome,[2],inactive
same,Potency,[9],inactive
same,Potency,[4],inactive
same,outcome,[6],inactive
same,outcome,[7],inactive
